# Screening results: PubChem, several laboratories
# Hits are enriched below; roughly 3.8% of the tested compounds scored in any of these assays.
# HSF-1 act: HSF-1 activators, primary screen, NIH3T3-HGL cells, MG132 stress, luminescence, single point. NIH3T3-HGL HSF-1 luciferase reporter, 8 h; 100% = twice DMSO control signal. 1.7% of 300,000 active. activation, % at 9 µM. AID 504408, 2011;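 active = mean replicate activation of at least 50% with a set share of replicates each reaching 50%; inconclusive = only one of those two conditions met; inactive = mean below 50% and too few replicates reaching it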;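 note: 0% = median of the neutral control wells and 100% = twice that signal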
# NALP1 inh: NALP1 inflammasome inhibitors in reconstituted yeast, colorimetric, S. cerevisiae, triplicate retest | S. cerevisiae NALP1/ASC/caspase-1 growth, X-gal OD620, 72 h | inhibition, % at 10 µM | 0.61% of 280,000 active | AID 2071, 2009; in the data active = inhibition mostly above about 24%, no sharp cut-off; inactive = mostly below about 32%
# Hsp70 act: Hsp70 transcriptional activators, primary screen, cell-based, HeLa, Hsp70 promoter luciferase, luminescence, 10 µM; 0.04% of 200,000 active; AID 1203, 2008; HeLa Hsp70 promoter luciferase reporter; scaled: vehicle 0, proteasome-inhibitor control 100%; activation, % at 10 µM;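 active = activation above the mean across all tested compounds plus 3 SD, cutoff set per campaign, cut at about 5.5% in these data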;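 note: 100% = MG132 at 30 µM as the positive control and 0% = DMSO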
# p-CIP stab down: p/CIP-EGFP fusion destabilizers, primary screen, fluorescence, F442A cells | 16 h | 0.01% of 290,000 active | AID 1984, 2009 | Q05BA5 | decrease of EGFP signal, % at 10 µM;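 active = EGFP signal decrease of at least 30% at 10 µM or well 3 SD below plate mean, unless failing retest; inactive = the rest, including hits failing retest or dose response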
# HSF1 inh: HSF1 inhibitors in luciferase reporter cells, primary screen, cell-based, NIH3T3, luminescence. NIH3T3-HGL HSE-luciferase, MG132-induced, luminescence 8 h; active compounds read low. activity change, negative = inhibition, % at 7.5 µM (by protocol). 0.77% of 300,000 active. AID 2098, 2009;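 active = more than half of replicate wells show activity change below -50%, luminescence cut by over half; inconclusive = some wells, but at most half, below -50%; inactive = no replicate well below -50%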;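 note: luciferase reports HSF-1 transcriptional activity via heat shock element; 0% = median of DMSO wells and -100% = zero luminescence signal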
# HSP90 refold inh: HSP90 inhibitors, primary screen, cell lysate, luminescence. AID 1789, 2009. Rabbit reticulocyte lysate, luciferase refolding luminescence, 3 h. inhibition, % at 5.6 µM. 0.91% of 290,000 active. Heat shock protein HSP 90 (rabbit reticulocyte lysate; luciferase refolding);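 active = inhibition above the screen-wide mean plus 3 SD, computed separately per campaign, cut at about 16% in these data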;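 note: 0% = DMSO wells and 100% = 60 µM geldanamycin wells; inhibitors lower the luminescence because luciferase stays unfolded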
# HSP90 inh confirm: HSP90 inhibitors, confirmation, cell lysate, luminescence; inhibition, % at 5.9 µM; rabbit reticulocyte lysate, luciferase refolding luminescence, 3 h; shares compounds with HSP90 refold inh; 64% of 2,300 active; in the data active = inhibition above about 18%;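 note: 0% = vehicle wells and 100% = reference inhibitor wells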
# FLuc counter: firefly luciferase inhibitors, HSP90 counter-screen, confirmation, artefact control for HSP90 inhibitor project, biochemical, luminescence, triplicate | shares compounds with HSP90 refold inh | purified native firefly luciferase | inhibition, % at 5.9 µM | 48% of 2,300 active;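 active = inhibition above the mean inhibition of all tested sample wells plus 3 SD, cut at about 10% in these data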;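 note: 0% = DMSO with luciferase and 100% = wells lacking luciferase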
# * marks the source's active call; other numbers are inactive results; ? = inconclusive; . = no result given.
SMILES,HSF-1 act,NALP1 inh,Hsp70 act,p-CIP stab down,HSF1 inh,HSP90 refold inh,HSP90 inh confirm,FLuc counter
CCOC(=O)c1ccc(NC(=S)Nc2ccccc2N)cc1,-53.7,.,.,.,-45.5,.,.,.
OCC[C@@H]1C[C@@H](O)[C@H](O)[C@]2(CCCO2)O1,0.6,.,.,.,0.3,.,.,.
O=C(CC1Sc2ncnn2C1=O)Nc1ccc(Cl)cc1 (configuration not stated),-17.6,27.0,-0.1,-5.2,-2.5,-0.1,.,.
CC(C)c1ccc(-n2cccc2/C=C2/C(=N)N3C=CSC3=NC2=O)cc1,-9.2,8.5,-0.4,-15.1,-7.9,32.1*,22.1*,2.9
Cc1cc2ccccc2n1CCNC(=O)c1cccs1,-5.1,.,0.6,-9.3,-3.7,23.0*,39.4*,-3.3
Clc1ccc2nc(-c3ccccc3)cn2c1,34.1,-0.6,.,2.0,36.0,35.7*,55.3*,41.6*
O=C(Nc1ccc(F)cc1F)c1ccc2c(c1)OCCO2,25.1,7.0,.,-12.2,17.7,23.1*,32.0*,11.7*
COc1ccc(N2CCC(CNS(=O)(=O)c3cccc(C(F)(F)F)c3)C2)cc1 (configuration not stated),2.5,14.3,-0.4,-1.8,6.2,59.1*,2.5,-0.6
O=C1c2nc3cc(-c4ccco4)[nH]n3c(=O)c2CN1C1CCCCC1,-15.3,9.8,.,-14.9,-6.8,3.5,.,.
COc1ccc(/C=N\Nc2ccccc2[N+](=O)[O-])c(C(=O)O)c1OC,-28.1,33.1,.,-2.6,-17.6,18.2*,6.1,8.4
CS(=O)(=O)N1CCC(Oc2cccc(C(=O)NCCCC3CCCC3)c2)CC1,11.7,11.0,.,-9.8,3.4,29.4*,-6.8,-11.1
Cc1ccc2cc(CCNC(=O)c3ccco3)c(=O)[nH]c2c1C,46.0,25.0,0.4,-5.4,29.2,-1.3,.,.
O=C(COC(=O)c1ccc(Cl)c([N+](=O)[O-])c1)NC1CCCC1,0.6,-5.8,.,0.9,-7.8,2.2,.,.
Cc1cc(Cl)ccc1OCC(=O)N(Cc1cccs1)C1CCS(=O)(=O)C1 (configuration not stated),41.3,2.1,.,-9.9,15.5,22.9*,2.2,-4.3
COc1ccc(-c2nsc3c(N4CCCCC4C)ncnc23)cc1 (configuration not stated),-95.8,6.3,-0.6,-11.8,-94.5*,77.8*,83.3*,79.9*
COC(=O)Cn1c(CN2CCN(C(=O)c3ccco3)CC2)nc2c1c(=O)n(C)c(=O)n2C,8.0,11.8,.,9.0,-0.1,2.7,.,.
CCCCNC(=S)N1CCN(CC)CC1,-3.1,12.0,-0.1,-2.0,5.7,52.6*,-0.1,-3.3
Nc1nc(-c2ccc(NC(=O)c3ccco3)cc2)cs1,24.6,5.4,.,-1.9,9.0,28.4*,50.6*,46.0*
Oc1cccc(/C=N/N=C/c2cccc(O)c2O)c1O,-20.3,12.9,.,-11.0,-17.2,25.1*,70.6*,73.8*
CC(C)(C)n1nnnc1C(c1ccccc1F)N1CCN(C2CCCC2)CC1 (configuration not stated),17.8,21.6,0.4,0.1,2.1,22.5*,-1.3,-2.5
CCOC(=O)c1csc(NC(=O)c2ccc3c(c2)OCCO3)n1,26.3,-17.2,.,-5.2,15.9,57.2*,84.1*,-11.7
COc1cc(SC)ccc1C(=O)Nc1ccccn1,38.9,.,.,-4.5,16.7,18.4*,46.8*,38.3*
O=C(c1cccc(Cl)c1)N1CCC(N2CCC(C(=O)N3CCCC3)CC2)CC1,-13.7,16.5,.,-2.6,-6.3,0.2,.,.
CCOc1ccc(-c2nc(CN(Cc3ccccc3)C[C@@H]3CCC(=O)N3)c(C)o2)cc1,-7.9,10.6,-0.3,-8.7,-6.5,22.7*,41.3*,-4.8
CCc1nnc(NC(=O)CSc2nc3c(cc2C#N)CCCC3)s1,10.8,-2.1,0.0,-1.1,5.3,25.2*,2.3,-4.2
SMILES,HSF-1 act,NALP1 inh,Hsp70 act,p-CIP stab down,HSF1 inh,HSP90 refold inh,HSP90 inh confirm,FLuc counter
Cc1ccc(NC(=O)c2cnn(-c3ccccc3)c2C)cc1C,-9.4,-6.0,.,-0.6,-7.6,43.8*,64.0*,58.5*
O=C(O)c1cccc(NC(=S)N/N=C/c2ccccn2)c1,6.6,-4.8,-0.4,0.4,8.3,35.0*,60.8*,48.6*
Cc1nc(-c2noc(-c3cccc(Cl)c3)n2)c(C(F)(F)F)o1,22.5,14.1,.,-23.8,14.0,21.4*,0.9,-9.7
CCN(CC(=O)Nc1ccc(NC(C)=O)cc1)C(=O)c1cccc(S(=O)(=O)N2c3ccccc3CC2C)c1 (configuration not stated),28.8,.,.,.,8.1,.,.,.
C/C(=N\NC(=O)c1cccc(C)c1O)c1ccc(NC(=O)Cc2ccccc2)cc1,17.8,4.2,.,-3.8,5.8,-0.2,.,.
C[C@]12CC[C@@H]3c4ccc(O)cc4CC[C@H]3[C@@H]1CC[C@@H]2O,-51.4,20.3,-0.3,-10.4,-37.3,2.3,.,.
CCC(N=c1cc(-c2ccc(OC)c(OC)c2)oc2ccc(C)cc12)C(=O)O (configuration not stated),-64.5,24.6,-0.2,0.9,?,-1.6,.,.
Cc1ccc(C(=O)n2c3ccccc3c3ccccc32)cc1,-5.8,5.9,-0.1,-6.2,1.2,17.0*,-1.3,-20.0
CCOC(=O)CSc1nc2ccccc2c(=O)n1NC(=O)c1ccccc1,-23.7,7.9,0.2,-25.2,2.7,20.1*,0.6,-4.2
CCN(Cc1ccncc1)C(=O)c1ccccc1NS(=O)(=O)c1ccc(Br)cc1,-10.5,-11.4,.,-6.7,5.1,21.5*,-5.6,-10.7
O=C(Nc1nc2ccccc2n1Cc1ccc(Cl)cc1)c1ccco1,29.2,4.2,-0.3,-15.7,9.5,0.7,.,.
CN(C)S(=O)(=O)c1ccc2c(c1)Cc1cc(S(=O)(=O)N(C)C)ccc1-2,11.0,19.1,.,10.3,9.8,-1.0,.,.
COc1ccccc1CN1CC(C(=O)NCc2ncccc2C)CCC1=O (configuration not stated),0.1,19.3,.,-0.9,-0.4,-0.6,.,.
C/C(N)=C(/C#N)C(=O)CSc1nnc(NC(C)C)s1,2.6,7.6,-0.1,-5.5,4.3,-5.5,.,.
